CHT block – inhibits the human high affinity choline transporter | Q9GZV3 | CHT-expressing cells, membrane potential dye, choline response; active compounds read low | B-score at 10 µM | hit rate 0.86% among 310,000;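 active = B-score over 3 SD under the library average, and starting fluorescence ratio not unusually high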;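 note: choline stimulus applied at its EC90 after an EC20 pre-addition; B-score computed on integrated fluorescence ratio after choline addition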
MEKK2 mut-MEK5 – signal of MEK5 binding to mutant human MEKK2 PB1 domain; bead flow cytometry, Alexa488-MEK5 binding to MEKK2 mutant; percent response, % at 10 µM; hit rate 0.35% among 290,000; AID 1530; in the data active = percent response above about 24%, passing the limit was not always enough
MEKK2 WT-MEK5 – raises or lowers MEK5 binding to wildtype human MEKK2 PB1 domain. bead flow cytometry, Alexa488-MEK5 binding to MEKK2 WT; actives lie on both sides. binding response (% of control), % at 10 µM. hit rate 1.1% among 290,000. AID 1531; in the data active = binding response below about 67% or above about 130%
Mot1-301 SUMO – inhibitors of SUMOylation pathway: yeast Mot1-301 growth rescue. hit rate 1% among 320,000. AID 2716. growth rescue, % at 18.8 µM. S. cerevisiae Mot1-301 growth rescue, ATP luminescence, 38.5C; percent above DMSO median, 100 means doubled;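 active = every valid replicate shows activation above 250% relative to neutral control wells; inactive = the rest, any valid replicate at or below 250%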;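 note: OY570 slx delta 5 strain wells were the positive control but not used for scaling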
MEKK3 PB1 HTS – raises or lowers MEK5 binding to the human MEKK3 PB1 domain. hit rate 1.4% among 290,000. Q99759. binding response (% of control), % at 10 µM. bead-based flow cytometry, Alexa488-MEK5 binding to MEKK3; actives lie on both sides; 0 = blocked by unlabeled MEK5, 100 = vehicle;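 active = binding response more than 3 SD above or below the average of its plate-row segment, actives on both sides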;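 note: Alexa488 bead fluorescence after subtracting the streptavidin-only scavenger bead signal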
Target sequence (Q99759 whole entry, looked up, the tested form may be a part): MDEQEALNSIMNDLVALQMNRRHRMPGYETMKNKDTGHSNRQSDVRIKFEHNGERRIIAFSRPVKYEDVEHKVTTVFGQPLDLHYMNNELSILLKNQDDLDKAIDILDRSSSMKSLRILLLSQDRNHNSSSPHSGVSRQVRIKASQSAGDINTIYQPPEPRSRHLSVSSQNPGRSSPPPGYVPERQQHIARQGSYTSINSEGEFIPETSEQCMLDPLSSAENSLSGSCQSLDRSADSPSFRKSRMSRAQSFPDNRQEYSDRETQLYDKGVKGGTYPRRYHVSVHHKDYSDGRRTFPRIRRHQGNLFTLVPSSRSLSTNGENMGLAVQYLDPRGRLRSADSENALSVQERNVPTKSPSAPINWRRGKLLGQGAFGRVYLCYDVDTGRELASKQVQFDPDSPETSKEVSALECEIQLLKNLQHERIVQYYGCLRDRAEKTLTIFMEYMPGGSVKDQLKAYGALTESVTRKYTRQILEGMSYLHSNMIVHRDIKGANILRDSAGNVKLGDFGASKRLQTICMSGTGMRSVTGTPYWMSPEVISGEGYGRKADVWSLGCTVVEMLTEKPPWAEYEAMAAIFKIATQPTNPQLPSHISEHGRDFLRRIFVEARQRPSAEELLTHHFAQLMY
CHT PAM – allosteric activators of human choline transporter CHT | CHT-expressing cells, membrane potential dye, choline EC20; active compounds read high; LV-AA mutant CHT in HEK293 cells | B-score at 10 µM | hit rate 0.49% among 310,000;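 active = initial fluorescence not abnormally high and integrated response B-score, plate-corrected, over 3 SD above library mean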
CHT act confirm – confirmation of human choline transporter (CHT) activators; shares compounds with CHT PAM; CHT-expressing cells, membrane potential dye fluorescence (FDSS); % of choline EC20–EC90 response window; HEK293 expressing CHT LV-AA mutant; choline added at its EC20; activation, % at 10 µM; hit rate 91% among 2,500;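 active = primary screen active, with duplicate mean activation above negative control mean plus 3 SD, cut at about 11% in these data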
HEK293 MP dye – activity in parental HEK293 cells lacking CHT. hit rate 62% among 2,500. shares compounds with CHT PAM. membrane potential dye fluorescence (FDSS); measured after EC20 choline addition. ratio readout change at 10 µM, hits read low. AID 623908;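 active = duplicate-averaged ratio beyond 3 SD from buffer wells, up or down, though filed actives are nearly all decreases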
* = called active by the depositor. The list is not random: actives were taken first. Their share in the collection is about 4.1%.

How did CCCC[N+](CC#Cc1ccccc1)(CCCC)CCCS(=O)(=O)[O-] do in these assays?
CHT block: inactive; MEKK2 mut-MEK5: -2; MEKK2 WT-MEK5: 98; Mot1-301 SUMO: -3; MEKK3 PB1 HTS: 103; CHT PAM: inactive

How did CN1CCN(c2nc(N3CCN(CCO)CC3)nc3ccccc23)CC1 do in these assays?
CHT block: inactive; MEKK2 mut-MEK5: 5; MEKK2 WT-MEK5: 105; MEKK3 PB1 HTS: 102; CHT PAM: 11*; CHT act confirm: 37*; HEK293 MP dye: -102*

What do the screens show for `CSc1ccc(CN(C)C(=O)C(c2ccccc2)c2ccccc2)cc1`?
CHT block: inactive; MEKK2 mut-MEK5: 3; MEKK2 WT-MEK5: 98; Mot1-301 SUMO: -8; MEKK3 PB1 HTS: 104; CHT PAM: 7.1*; CHT act confirm: 34*; HEK293 MP dye: inactive

How did CC1CCN(c2ccc(C(=O)NCc3ccco3)cc2[N+](=O)[O-])CC1 do in these assays?
CHT block: inactive; MEKK2 mut-MEK5: -1; MEKK2 WT-MEK5: 104; Mot1-301 SUMO: -8; MEKK3 PB1 HTS: 102; CHT PAM: inactive

What do the screens show for `Cc1ccc(N(CC(=O)N/N=C/c2cc(C)n(-c3ccccc3)c2C)S(C)(=O)=O)c(C)c1`?
CHT block: inactive; MEKK2 mut-MEK5: 6; MEKK2 WT-MEK5: 99; Mot1-301 SUMO: -7; MEKK3 PB1 HTS: 101; CHT PAM: inactive; CHT act confirm: 24*; HEK293 MP dye: inactive

What do the screens show for `Cn1c(=O)c2c(nc(SCCN3CCCCC3)n2C)n(C)c1=O`?
CHT block: inactive; MEKK2 mut-MEK5: 0; MEKK2 WT-MEK5: 100; Mot1-301 SUMO: -4; MEKK3 PB1 HTS: 94; CHT PAM: inactive; CHT act confirm: 56*; HEK293 MP dye: -72*

How did Cc1ccc([N+](=O)[O-])c(OCCN2CCc3ccccc3C2)c1 do in these assays?
CHT block: inactive; MEKK2 mut-MEK5: 9; MEKK2 WT-MEK5: 112; Mot1-301 SUMO: 160; MEKK3 PB1 HTS: 101; CHT PAM: inactive

Results for CN(C)CCCOc1nc2c(c(=O)n(C)c(=O)n2C)n1C ?
CHT block: inactive; MEKK2 mut-MEK5: 1; MEKK2 WT-MEK5: 100; Mot1-301 SUMO: -12; MEKK3 PB1 HTS: 93; CHT PAM: 9.1*; CHT act confirm: 49*; HEK293 MP dye: -55*

Results for CCOC(=O)N1CCN(c2ncnc3scc(-c4ccccc4)c23)CC1 ?
CHT block: inactive; MEKK2 mut-MEK5: 2; MEKK2 WT-MEK5: 105; Mot1-301 SUMO: -1; MEKK3 PB1 HTS: 103; CHT PAM: 9.7*; CHT act confirm: 15*; HEK293 MP dye: inactive

How did COCCNC(=O)CSc1nc(N)c(NC(=O)c2ccccc2F)c(=O)[nH]1 do in these assays?
CHT block: inactive; MEKK2 mut-MEK5: -2; MEKK2 WT-MEK5: 97; Mot1-301 SUMO: -7; MEKK3 PB1 HTS: 96; CHT PAM: inactive

What do the screens show for `N#CC1=C(Nc2ccccc2)SC=C(c2ccc(Cl)c(Cl)c2)N=C1N1CCOCC1`?
CHT block: inactive; Mot1-301 SUMO: -2; CHT PAM: inactive; CHT act confirm: 40*; HEK293 MP dye: inactive

Results for CCNc1c(NC(C)=O)c(=O)oc2ccccc12 ?
CHT block: inactive; MEKK2 mut-MEK5: 2; MEKK2 WT-MEK5: 97; Mot1-301 SUMO: 70; MEKK3 PB1 HTS: 100; CHT PAM: inactive; CHT act confirm: 1; HEK293 MP dye: inactive

What do the screens show for `CCOc1ccc(N=Nc2c(=O)[nH]n3c(C)cc(C)nc23)cc1`?
CHT block: inactive; MEKK2 mut-MEK5: 1; MEKK2 WT-MEK5: 105; Mot1-301 SUMO: 13; MEKK3 PB1 HTS: 118; CHT PAM: inactive; CHT act confirm: 42*; HEK293 MP dye: -49*

Results for COC(=O)c1c(NC(C)=O)sc2c1CCN(Cc1ccccc1)C2 ?
CHT block: inactive; MEKK2 mut-MEK5: 0; MEKK2 WT-MEK5: 97; Mot1-301 SUMO: 26; MEKK3 PB1 HTS: 100; CHT PAM: 7.2*; CHT act confirm: 40*; HEK293 MP dye: -66*
